Among the data in PubChem BioAssay are inhibition values, retold here.

By inhibition is commonly meant the change of the read-out against control, counted positive when it falls.

Unmarked numbers belong to inactive results. Calls of active or inactive are those of the source. Cut-off read from the data, not from the text of the source, unless noted: active = inhibition above about 36%; inactive = the rest.

Nuclear receptor coactivator 2 (Homo sapiens), sequence (Q15596 whole entry, looked up, the tested form may be a part): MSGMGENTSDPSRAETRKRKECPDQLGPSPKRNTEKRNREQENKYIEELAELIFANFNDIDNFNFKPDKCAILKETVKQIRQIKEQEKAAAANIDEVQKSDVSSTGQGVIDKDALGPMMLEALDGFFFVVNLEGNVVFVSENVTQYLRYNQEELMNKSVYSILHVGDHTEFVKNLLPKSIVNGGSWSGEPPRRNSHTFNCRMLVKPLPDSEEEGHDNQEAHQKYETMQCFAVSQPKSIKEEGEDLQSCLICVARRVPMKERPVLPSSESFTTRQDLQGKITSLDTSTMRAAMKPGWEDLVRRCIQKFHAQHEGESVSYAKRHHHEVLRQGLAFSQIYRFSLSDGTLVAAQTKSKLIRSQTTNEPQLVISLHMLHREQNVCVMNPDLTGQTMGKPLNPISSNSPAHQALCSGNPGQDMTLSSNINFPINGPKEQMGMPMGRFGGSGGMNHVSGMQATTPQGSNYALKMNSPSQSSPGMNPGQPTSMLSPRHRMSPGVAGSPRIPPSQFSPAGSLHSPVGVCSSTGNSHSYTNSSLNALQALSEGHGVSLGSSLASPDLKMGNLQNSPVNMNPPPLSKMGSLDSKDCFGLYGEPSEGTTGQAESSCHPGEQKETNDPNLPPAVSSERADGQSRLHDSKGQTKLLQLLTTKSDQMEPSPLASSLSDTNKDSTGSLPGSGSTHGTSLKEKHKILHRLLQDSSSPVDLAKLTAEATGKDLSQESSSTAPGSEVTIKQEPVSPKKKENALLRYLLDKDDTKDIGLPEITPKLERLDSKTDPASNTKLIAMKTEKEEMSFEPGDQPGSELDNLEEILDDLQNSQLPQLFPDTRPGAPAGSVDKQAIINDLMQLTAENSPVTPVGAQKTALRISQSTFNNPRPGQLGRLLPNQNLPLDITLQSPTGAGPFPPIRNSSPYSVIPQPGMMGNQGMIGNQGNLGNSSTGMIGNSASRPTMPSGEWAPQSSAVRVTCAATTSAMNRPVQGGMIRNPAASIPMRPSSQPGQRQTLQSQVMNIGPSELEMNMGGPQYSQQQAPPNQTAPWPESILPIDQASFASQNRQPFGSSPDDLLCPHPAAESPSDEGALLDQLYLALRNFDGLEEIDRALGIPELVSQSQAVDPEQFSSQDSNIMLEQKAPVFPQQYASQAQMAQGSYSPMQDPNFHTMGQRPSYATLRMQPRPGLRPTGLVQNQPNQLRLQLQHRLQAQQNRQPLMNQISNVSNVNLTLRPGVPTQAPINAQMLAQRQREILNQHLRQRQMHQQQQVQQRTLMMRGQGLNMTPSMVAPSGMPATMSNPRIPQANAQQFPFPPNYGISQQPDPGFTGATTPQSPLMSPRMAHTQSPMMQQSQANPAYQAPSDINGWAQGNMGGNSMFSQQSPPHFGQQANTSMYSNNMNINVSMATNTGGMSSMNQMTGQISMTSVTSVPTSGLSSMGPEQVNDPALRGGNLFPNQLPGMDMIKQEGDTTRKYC

In the first assay the target is Steroidogenic factor 1 (Homo sapiens) (UniProt Q13285). The experiment in a line: inverse agonism at SF1 nuclear receptor – cell-based, luminescence, high throughput, counter-screen for LRH-1 inverse agonist project (AID 651614; in the data active = inhibition above about 44%;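 note: cells cotransfected with StAR promoter reporter and SF1 expression vector; 0% = vehicle on cells with receptor and 100% = vehicle on cells lacking receptor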). The note with it: cell-based SF1 luciferase reporter, at 3.6 µM, stronger effect = higher value. (In general: A counterscreen serves to expose hits that act by an unwanted route or on another target.)
Steroidogenic factor 1 (Homo sapiens), sequence (Q13285 whole entry, looked up): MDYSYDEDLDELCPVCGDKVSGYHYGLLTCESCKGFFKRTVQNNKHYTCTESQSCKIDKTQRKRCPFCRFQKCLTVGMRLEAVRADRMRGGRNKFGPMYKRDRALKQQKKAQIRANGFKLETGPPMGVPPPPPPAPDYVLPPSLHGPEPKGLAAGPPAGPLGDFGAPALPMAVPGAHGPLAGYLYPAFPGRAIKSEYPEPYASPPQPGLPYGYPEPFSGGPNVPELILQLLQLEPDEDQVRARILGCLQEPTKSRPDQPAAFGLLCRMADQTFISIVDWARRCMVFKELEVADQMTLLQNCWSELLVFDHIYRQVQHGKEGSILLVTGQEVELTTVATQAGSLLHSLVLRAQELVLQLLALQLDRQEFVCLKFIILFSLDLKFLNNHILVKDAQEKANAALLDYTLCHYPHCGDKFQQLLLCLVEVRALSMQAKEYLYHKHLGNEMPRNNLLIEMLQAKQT
For `COc1ccc(OCC(=O)N/N=C/c2ccc(O[C@@H]3O[C@H](CO)[C@@H](O)[C@H](O)[C@H]3O)cc2)cc1`, the inhibition was 72.1% (active).

In the case of `CC(C)CCOc1cccc(OCC(=O)Nc2ccncc2)c1`, the inhibition is 60.3% (active).

As for `CC[n+]1cc(C)ccc1/C=C/c1ccc(N(C)C)cc1`, the inhibition is 85.7% (active).

Consider `CCCCCCC[N+](CC)(CC)CCCCc1ccc(Cl)cc1`, for which the inhibition was 66.2% (active).

`CC[C@@]1(O)C(=O)OCc2c1cc1n(c2=O)Cc2cc3c(CN(C)C)c(O)ccc3nc2-1`: the inhibition was 85.7% (active).

In the case of `CC(=O)Nc1ccc(Oc2sc(C(=O)c3ccccc3)c(N)c2C#N)cc1`, the inhibition was 66.7% (active).

Test system in another assay: not listed separately
The assay can be described thus: compounds suppressing VP16-driven luciferase signal – cell-based, luminescence, high throughput, counter-screen for LRH-1 inverse agonist project (AID 651615; in the data active = inhibition above about 33%). The conditions noted are these: Gal4-VP16 luciferase reporter cells, at 3.6 µM, stronger effect = higher value.
Consider `CC(C)CCOc1cccc(OCC(=O)Nc2ccncc2)c1`, for which the inhibition is 58.9% (active).

Turning to `CC[n+]1cc(C)ccc1/C=C/c1ccc(N(C)C)cc1`, the inhibition was 80% (active).

For `CC(=O)Nc1ccc(Oc2sc(C(=O)c3ccccc3)c(N)c2C#N)cc1`, the inhibition is 7.59%.

The subject of another assay is transactivating tegument protein VP16 (Human herpesvirus 1). The assay can be described thus: compounds suppressing VP16-driven luciferase signal – cell-based, luminescence, single concentration, counter-screen for SRC2 inhibitor project (AID 652007). The note with it: cell-based VP16 transactivation luciferase reporter, at 8.9 µM, stronger effect = higher value.
For `O=C(Nc1ccccc1)NN(C(=O)CCl)c1ccccc1`, the inhibition is 32.9%.

As to `CCc1ccc(-c2nc(CS(=O)CC(=O)NCc3ccco3)c(C)o2)cc1` (stereo not drawn), the inhibition is 3.28%.

As for `Cc1nnc(SC(=O)N2c3ccccc3Sc3ccccc32)s1`, the inhibition was 37.9% (active).

`COc1ccc2nc(C)cc(Sc3nc4ccccc4s3)c2c1`: the inhibition is 26%.

For `CC1CCN(c2ccc(-c3cccs3)nn2)CC1`, the inhibition is 34.7%.

With `Nc1ccc(-c2nc3ccc(C(=O)O)cc3s2)cc1`, the inhibition was 40.2% (active).

Take `O=C(/C=C/c1ccccc1)CC(O)(c1ccccc1)C(F)(F)C(F)F` (stereo not drawn): the inhibition was 7.22%.

On to `COc1ccc(/C=C/C(=O)c2ccc3c4c(cccc24)CC3)cc1OC`, for which the inhibition is 25.2%.

For the compound `O=c1cc(CCl)nc(Cc2c(Cl)cccc2Cl)[nH]1`, the inhibition was 16.8%.

`Cc1ccc(-n2c(-c3ccc(Cl)cc3)c[n+]3c2CCC3)cc1`: the inhibition is 13.4%.

`O=C(NC(CSCc1ccccc1)C(=O)N/N=C/c1ccc(O)cc1O)c1ccc([N+](=O)[O-])cc1` (stereo not drawn): the inhibition is -26.8%.

As for `COc1cc(/C=C/C(=O)c2ccc3c(c2)OCCO3)cc(Br)c1OCC(=O)N(C)C`, the inhibition is 30.9%.

On to `O=C(O)CCCCCN1C(=O)CSC1=S`, for which the inhibition was -0.37%.

Regarding `Cc1cccc(Nc2nc(N)nc(CCl)n2)c1C`, the inhibition is 14.2%.

In the case of `Cc1cc(Sc2nnc(N)s2)c2ccccc2n1`, the inhibition is 11.7%.

With `CC(C)(C)C(=O)Nc1ccc(-c2cc3cc(Cl)ccc3o2)cc1`, the inhibition was -83.9%.

For the compound `COc1cccc(F)c1C(C[N+](=O)[O-])c1c(N)n(C)c(=O)n(C)c1=O` (stereo not drawn), the inhibition is 14.7%.

In the case of `CCOc1ccc(C(=O)C(CCC(CN(C)C)C(=O)c2ccc(OCC)cc2)CN(C)C)cc1` (stereo not drawn), the inhibition is 42.6% (active).

Turning to `CCN(CC)S(=O)(=O)c1ccc(N/N=C/c2cc(OC)ccc2O)nc1`, the inhibition is -11%.

Regarding `CCN(c1cccc(C)c1)c1ncnc2nc[nH]c12`, the inhibition was -7.68%.

In the case of `Cc1ccc(/C=C2\SC(=S)N(CCCC(=O)Nc3ccc(O)cc3)C2=O)cc1`, the inhibition is 36.9% (active).

In the case of `CC(C)CCOc1cccc(OCC(=O)Nc2ccncc2)c1`, the inhibition is 27.6%.

With `Cc1ccc2nc(NC(=O)CSCC(=O)OCC(=O)c3ccc(Br)cc3)sc2c1`, the inhibition was 77.8% (active).

As for `O=S(=O)(/C(=C/c1ccc(C(F)(F)F)cc1)c1nc2ccccc2[nH]1)c1ccccc1`, the inhibition is 71.8% (active).

For `CCOc1cc(/C=C2\COc3ccccc3C2=O)ccc1OCC(=O)N(C)C`, the inhibition is 32.2%.

For the compound `O=C(O)c1ccc(N/N=C/c2ccc3c(c2)OCO3)cc1`, the inhibition is -0.58%.

Consider `Cc1ccc(-n2nc3c(=O)n(C(C)C(=O)NCCC4=CCCCC4)nc(C)c3c2C)cc1` (stereo not drawn), for which the inhibition was 3.1%.

As to `Cc1noc(C)c1COC(=O)c1cccc(S(=O)(=O)N2CCCCCC2)c1`, the inhibition was 9.01%.

Regarding `Cc1ccc(NC(=O)c2ccccc2NS(=O)(=O)c2ccc(F)cc2)cc1S(=O)(=O)N1CCCCC1`, the inhibition was 10.3%.

As to `CCC(=O)c1ccc(O)c(CC=C(C)C)c1`, the inhibition is -16.9%.

Regarding `CCOc1ccc(C(=O)O/N=C(\N)c2ccccn2)cc1`, the inhibition is 15.8%.

As to `COc1ccc(-c2csc3ncnc(NCCN4CCOCC4)c23)cc1`, the inhibition is 0.34%.

In the case of `COc1ccc(C(=O)Nc2ccc(C)cn2)c(OC)c1`, the inhibition is 23.7%.

Take `COc1ccc(Cc2nnc(N/N=C/c3ccc(O)cc3)[nH]c2=O)cc1OC`: the inhibition was 33.1%.

On to `CC[C@@]1(O)C(=O)OCc2c1cc1n(c2=O)Cc2cc3c(CN(C)C)c(O)ccc3nc2-1`, for which the inhibition was 32.9%.

For the compound `Cc1nc([N+](=O)[O-])c(Sc2nc3ccccc3n2C)n1Cc1ccccc1`, the inhibition is 31.9%.

Turning to `CC(=O)Nc1ccc(Oc2sc(C(=O)c3ccccc3)c(N)c2C#N)cc1`, the inhibition is 14.6%.

A further assay has as its target Nuclear receptor coactivator 2 (Homo sapiens) (UniProt Q15596). The experiment in a line: inhibition of GAL4-SRC2 driven luciferase expression – cell-based, luminescence, HEK293, triplicate, confirmation (AID 652008;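 active = mean inhibition above 46.5%, the solvent-only control mean plus 3 SD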;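 note: 0% = DMSO-treated cells and 100% = Gossypol at 36 µM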). The note with it: HEK293 GAL4-SRC2 luciferase reporter, at 8.9 µM, stronger effect = higher value. A general note: In a reporter assay the amount or activity of a reporter protein is the signal.
As for `O=C(Nc1ccccc1)NN(C(=O)CCl)c1ccccc1`, the inhibition is 56.9% (active).

Consider `CCc1ccc(-c2nc(CS(=O)CC(=O)NCc3ccco3)c(C)o2)cc1` (stereo not drawn), for which the inhibition is 56.7% (active).

Take `Cc1nnc(SC(=O)N2c3ccccc3Sc3ccccc32)s1`: the inhibition was 60.4% (active).

Consider `COc1ccc2nc(C)cc(Sc3nc4ccccc4s3)c2c1`, for which the inhibition was 51.3% (active).

As for `CC1CCN(c2ccc(-c3cccs3)nn2)CC1`, the inhibition is 47.3% (active).

Regarding `Nc1ccc(-c2nc3ccc(C(=O)O)cc3s2)cc1`, the inhibition was 60.6% (active).

Turning to `O=C(/C=C/c1ccccc1)CC(O)(c1ccccc1)C(F)(F)C(F)F` (stereo not drawn), the inhibition is 19.9%.

In the case of `COc1ccc(/C=C/C(=O)c2ccc3c4c(cccc24)CC3)cc1OC`, the inhibition was 67.6% (active).

As for `O=c1cc(CCl)nc(Cc2c(Cl)cccc2Cl)[nH]1`, the inhibition was 54.1% (active).

With `Cc1ccc(-n2c(-c3ccc(Cl)cc3)c[n+]3c2CCC3)cc1`, the inhibition was 18.6%.

Consider `O=C(NC(CSCc1ccccc1)C(=O)N/N=C/c1ccc(O)cc1O)c1ccc([N+](=O)[O-])cc1` (stereo not drawn), for which the inhibition is 8.58%.

Take `COc1cc(/C=C/C(=O)c2ccc3c(c2)OCCO3)cc(Br)c1OCC(=O)N(C)C`: the inhibition was 50.3% (active).

On to `O=C(O)CCCCCN1C(=O)CSC1=S`, for which the inhibition was 7.01%.

For the compound `Cc1cccc(Nc2nc(N)nc(CCl)n2)c1C`, the inhibition was 55.7% (active).

Turning to `Cc1cc(Sc2nnc(N)s2)c2ccccc2n1`, the inhibition was 32%.

For the compound `CC(C)(C)C(=O)Nc1ccc(-c2cc3cc(Cl)ccc3o2)cc1`, the inhibition was -30.7%.

With `COc1cccc(F)c1C(C[N+](=O)[O-])c1c(N)n(C)c(=O)n(C)c1=O` (stereo not drawn), the inhibition was 28.2%.

Regarding `CCOc1ccc(C(=O)C(CCC(CN(C)C)C(=O)c2ccc(OCC)cc2)CN(C)C)cc1` (stereo not drawn), the inhibition was 54.2% (active).

On to `CCN(CC)S(=O)(=O)c1ccc(N/N=C/c2cc(OC)ccc2O)nc1`, for which the inhibition was 19.9%.

Take `CCN(c1cccc(C)c1)c1ncnc2nc[nH]c12`: the inhibition was 28.4%.

For `Cc1ccc(/C=C2\SC(=S)N(CCCC(=O)Nc3ccc(O)cc3)C2=O)cc1`, the inhibition was 69.4% (active).

On to `CC(C)CCOc1cccc(OCC(=O)Nc2ccncc2)c1`, for which the inhibition was 38%.

As to `Cc1ccc2nc(NC(=O)CSCC(=O)OCC(=O)c3ccc(Br)cc3)sc2c1`, the inhibition was 89.2% (active).

Consider `O=S(=O)(/C(=C/c1ccc(C(F)(F)F)cc1)c1nc2ccccc2[nH]1)c1ccccc1`, for which the inhibition was 30.6%.

With `CCOc1cc(/C=C2\COc3ccccc3C2=O)ccc1OCC(=O)N(C)C`, the inhibition is 27.8%.

Regarding `O=C(O)c1ccc(N/N=C/c2ccc3c(c2)OCO3)cc1`, the inhibition was 51.3% (active).

On to `Cc1ccc(-n2nc3c(=O)n(C(C)C(=O)NCCC4=CCCCC4)nc(C)c3c2C)cc1` (stereo not drawn), for which the inhibition was 29.1%.

As for `Cc1noc(C)c1COC(=O)c1cccc(S(=O)(=O)N2CCCCCC2)c1`, the inhibition was 13%.

Consider `Cc1ccc(NC(=O)c2ccccc2NS(=O)(=O)c2ccc(F)cc2)cc1S(=O)(=O)N1CCCCC1`, for which the inhibition is 27.6%.

`CCC(=O)c1ccc(O)c(CC=C(C)C)c1`: the inhibition is 14.5%.

Take `CCOc1ccc(C(=O)O/N=C(\N)c2ccccn2)cc1`: the inhibition is 21.9%.

Turning to `COc1ccc(-c2csc3ncnc(NCCN4CCOCC4)c23)cc1`, the inhibition was 41.1%.

`COc1ccc(C(=O)Nc2ccc(C)cn2)c(OC)c1`: the inhibition was 49.8% (active).

Consider `COc1ccc(Cc2nnc(N/N=C/c3ccc(O)cc3)[nH]c2=O)cc1OC`, for which the inhibition was 50.5% (active).

Regarding `CC[C@@]1(O)C(=O)OCc2c1cc1n(c2=O)Cc2cc3c(CN(C)C)c(O)ccc3nc2-1`, the inhibition is 46%.

Regarding `Cc1nc([N+](=O)[O-])c(Sc2nc3ccccc3n2C)n1Cc1ccccc1`, the inhibition is 46.5%.

As for `CC(=O)Nc1ccc(Oc2sc(C(=O)c3ccccc3)c(N)c2C#N)cc1`, the inhibition is 32.6%.
